An excerpt weighted towards active compounds, which were near 0.41% of everything screened.
GAA glycogen mod: qHTS Assay for Inhibitors and Activators of Human alpha-Glucosidase Cleavage of Glycogen; Lysosomal alpha-glucosidase (Homo sapiens), P10253; recombinant GAA, glycogen substrate, Amplex Red glucose oxidase fluorescence; Potency, µM (titrated, usually from 76.4 µM), for inactives: at the top dose activity change, negative = inhibition, actives largely listed as inhibitors; actives 0.38% (n = 300,000);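 also: potency is read from the fitted curve at half-maximal effect; 0% = full enzyme reaction and -100% = no-enzyme basal signal; the screen sought inhibitors and activators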
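qHTS, 1536-well; enzyme 4 nM final; cpd up to 77 uM; substrate bovine liver glycogen 30 ug; 50 mM citrate/phosphate pH 5.0, 0.01% Tween-20; 37 C, 40 min; Amplex Red detection 45 min RT; Hill fit → AC50.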
aGlu spleen mod: qHTS Assay for Inhibitors and Activators of Human alpha-Glucosidase From Spleen Homogenate; Potency, µM (doses to about 79.9 µM), for inactives: at the highest dose activity change, negative = inhibition, actives largely listed as inhibitors; actives 0.006% (n = 240,000); human spleen homogenate, 4-MU-alpha-glucoside fluorescence;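 also: potency is read from the fitted curve at half-maximal effect; 0% = enzyme with vehicle and -100% = no enzyme basal signal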
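Human spleen homogenate (1 ug) incubated with compounds and 1 mM 4-methylumbelliferyl-alpha-D-glucopyranoside in pH 5.0 citrate/phosphate buffer, 37 C, 40 min. Stopped at pH 10; 4-MU fluorescence (Ex 365/Em 440 nm); AC50 by Hill fit.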
N370S GC: qHTS Assay for Inhibitors and Activators of N370S glucocerebrosidase as a Potential Chaperone Treatment of Gaucher Disease | Lysosomal acid glucosylceramidase (Homo sapiens), P04062 | N370S GC spleen homogenate, 4MU-glucoside fluorescence | Potency, µM (series often up to 59.4 µM), for the others: top-dose activity change, negative = inhibition, actives largely listed as inhibitors | actives 0.092% (n = 330,000) | AID 2101, 2009;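 also: potency is read from the fitted curve at half-maximal effect; 0% = full enzyme activity and -100% = no enzyme basal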
GLA inh pH 4.5: qHTS Assay for Inhibitors of Human alpha-Galactosidase at pH 4.5 | purified enzyme, 4-MU-alpha-Gal fluorescence, pH 4.5 | AID 1467, 2008 | activity change, negative = inhibition, % at 105 µM | 230,000 tested, under 10 active | Alpha-galactosidase A (Homo sapiens), P06280;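 also: 0% = full activity with enzyme and -100% = basal without enzyme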
Target sequence (P06280 whole entry, looked up): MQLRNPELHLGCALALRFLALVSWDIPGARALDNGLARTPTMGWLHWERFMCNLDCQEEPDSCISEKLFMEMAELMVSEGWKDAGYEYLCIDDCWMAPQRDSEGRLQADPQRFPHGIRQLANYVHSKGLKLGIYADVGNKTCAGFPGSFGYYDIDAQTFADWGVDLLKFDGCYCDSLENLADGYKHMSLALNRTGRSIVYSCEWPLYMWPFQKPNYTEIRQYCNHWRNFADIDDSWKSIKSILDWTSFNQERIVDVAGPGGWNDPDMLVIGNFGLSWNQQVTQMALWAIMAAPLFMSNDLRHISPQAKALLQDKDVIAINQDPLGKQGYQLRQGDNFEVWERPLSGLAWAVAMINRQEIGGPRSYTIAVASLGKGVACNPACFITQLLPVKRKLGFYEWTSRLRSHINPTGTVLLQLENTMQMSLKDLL
GLA spleen mod: qHTS Assay for Inhibitors and Activators of Human alpha-Galactosidase From Spleen Homogenate; Alpha-galactosidase A (Homo sapiens), P06280; human spleen homogenate, 4MU-alpha-Gal fluorescence, 40 min; Potency, µM (highest dose often 80 µM), for the others: at the top dose activity change, negative = inhibition, most hits filed as inhibitors; actives 0.008% (n = 240,000);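 also: potency is read from the fitted curve at half-maximal effect; 0% = enzyme with vehicle and -100% = no enzyme basal signal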
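Human spleen homogenate (1 ug) was the enzyme source, with 4-methylumbelliferyl-alpha-D-galactopyranoside (1 mM final) in pH 5.0 citrate buffer with 0.01% Tween-20. Compounds were titrated; after 40 min at 37C, NaOH/glycine stop, 4-MU fluorescence read; AC50 from Hill fits.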
GAA inhib: qHTS Assay for Inhibitors of Human alpha-Glucosidase as a Potential Chaperone Treatment of Pompe Disease. Lysosomal alpha-glucosidase (Homo sapiens), P10253. purified human GAA, 4-MU-alpha-glucoside fluorescence. Potency, µM (series often up to 76.9 µM), inactives show top-dose activity change, negative = inhibition, hits mostly inhibitors. actives 0.005% (n = 200,000);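 also: potency is read from the fitted curve at half-maximal effect; plate controls were uninhibited enzyme wells for no effect and no-enzyme background for full effect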
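Human alpha-glucosidase, 4 nM, pre-mixed with test compounds before 400 uM 4-methylumbelliferyl substrate; 20 min room temperature at pH 5.0. Fluorescence read after pH 10 stop; AC50 values from Hill-equation fits.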
* = called active by the depositor; ! = not confirmed by another sample; [ ] = remark or other dose. Calls follow the shape of the dose curve; as a rule, active = well fitted curve in the direction sought with a large enough effect; inconclusive = small, poorly fitted or top-dose-only effect, or another doubt; inactive = no such curve, though single readings can be large; an effect the other way counts as inactive or inconclusive.

Screening O=S(=O)(Nc1cc(O)cc2cccnc12)c1ccc(Br)s1 returned aGlu spleen mod 4%, N370S GC -5% and GLA spleen mod -10%.
CCOC(=O)c1c(C)[nH]c2c1cc(O)c1ccccc12 was read as GAA glycogen mod 16µM*, aGlu spleen mod -1%, N370S GC -7%, GLA inh pH 4.5 -22, GLA spleen mod 3% and GAA inhib 0%.
`Clc1ccc(-c2nc3cnccn3c2Nc2ccc3c(c2)OCO3)cc1` gave GAA glycogen mod inconclusive, aGlu spleen mod 1%, N370S GC -16%, GLA inh pH 4.5 -1, GLA spleen mod 8% and GAA inhib -1%.
Screening O=C(C1=C[C@@H](c2ccc(Br)cc2)C[C@@H](OCc2ccc(CO)cc2)O1)N1CCN(Cc2ccccc2)CC1 returned GAA glycogen mod 4%, aGlu spleen mod 4%, N370S GC 14µM*, GLA inh pH 4.5 -2 and GLA spleen mod 2%.
CN1/C(=N\O)c2cccc3cccc1c23 was read as GAA glycogen mod 35µM*, aGlu spleen mod 5%, N370S GC -2%, GLA inh pH 4.5 3, GLA spleen mod 7% and GAA inhib 3%.
For Cc1ccc(C)c(N2CCN(S(=O)(=O)c3ccc4c(c3)CCC(=O)N4)CC2)c1 the results were GAA glycogen mod -1%, aGlu spleen mod 3%, N370S GC -12%, GLA inh pH 4.5 -3, GLA spleen mod 2% and GAA inhib 0%.
COC(=O)C1CSc2[nH]c(=O)sc2C1c1ccc(O)c(OC)c1 (stereo unspecified) was read as GAA glycogen mod 16µM*, aGlu spleen mod 3%, N370S GC 12%, GLA inh pH 4.5 -14, GLA spleen mod -12% and GAA inhib 0%.
`CCCn1c(CNc2ccccc2O)nc2ccccc21` gave GAA glycogen mod 12µM*, aGlu spleen mod -3%, N370S GC -5%, GLA inh pH 4.5 -10, GLA spleen mod 1% and GAA inhib -9%.
`COc1ccc2c(c1O)-c1ccccc1CCN(C)C2` gave GAA glycogen mod -2%, aGlu spleen mod 4%, N370S GC 22%, GLA inh pH 4.5 5 and GLA spleen mod 5%.
Screening NC(=S)N/N=C/c1c(O)ccc2ccccc12 returned GAA glycogen mod inconclusive, aGlu spleen mod 18%, N370S GC -4%, GLA inh pH 4.5 -17 and GLA spleen mod inconclusive.
`COc1ccc(NCN2C(=O)C3C4C=CC(C4)C3C2=O)cc1` (stereo unspecified) gave GAA glycogen mod 28µM*, aGlu spleen mod -4%, N370S GC 2%, GLA inh pH 4.5 -3, GLA spleen mod 2% and GAA inhib -2%.
For N#CC(Cc1ccc(O)c(O)c1)C(=O)N1CCc2ccccc21 (stereo unspecified) the results were aGlu spleen mod 6%, N370S GC -6%, GLA inh pH 4.5 -3 and GLA spleen mod 0%.
Cc1ccc2nc(-c3cccnc3)c(Nc3ccc(C(C)C)cc3)n2c1 was read as GAA glycogen mod -9%[76.3 µM].
`Cc1cc(Nc2ccccc2)n(-c2ccc(Br)cc2)n1` gave GAA glycogen mod inconclusive, aGlu spleen mod -10%, N370S GC -15%, GLA inh pH 4.5 -1, GLA spleen mod -5% and GAA inhib -4%.
`CCn1ccnc1CN(C)Cc1cn(-c2ccccc2)nc1-c1ccc(OC)cc1F` gave GAA glycogen mod 4%, aGlu spleen mod 1%, N370S GC 10%, GLA inh pH 4.5 0, GLA spleen mod 9% and GAA inhib -1%.
`C=CC1=C(C)C2=NC1=CC1=NC(=CC3=NC(=CC4=NC(=C2)C(C)=C4CCC(=O)O)C(CCC(=O)O)=C3C)C(C=C)=C1C.[Zn]` gave aGlu spleen mod -11%, N370S GC -17%, GLA inh pH 4.5 -18 and GLA spleen mod 4%.
For N#Cc1c(NC(NC(=O)c2ccco2)C(=O)c2ccccc2)sc2c1CCCC2 (stereo unspecified) the results were GAA glycogen mod 22µM*, aGlu spleen mod -1%, N370S GC inconclusive, GLA inh pH 4.5 -10, GLA spleen mod 0% and GAA inhib -8%.
For Nc1ccc(-c2n[nH]c(=O)c3ccccc23)cc1N the results were GAA glycogen mod 18µM*, aGlu spleen mod -12%, N370S GC -11%, GLA inh pH 4.5 -10, GLA spleen mod -5% and GAA inhib inconclusive.
For S=C(Nc1ccc(Oc2ccccc2)cc1)N(CCCN1CCOCC1)Cc1ccccn1 the results were GAA glycogen mod -5%, aGlu spleen mod 5%, N370S GC 10µM*, GLA inh pH 4.5 -5, GLA spleen mod 9% and GAA inhib 0%.
`C=CCNC(=S)Nc1ccc(C(N)=O)cc1` gave GAA glycogen mod 3%, aGlu spleen mod -2%, N370S GC 2%, GLA inh pH 4.5 1, GLA spleen mod -9% and GAA inhib 12%.
`Nc1ccccc1Nc1cccc(C(F)(F)F)c1` gave GAA glycogen mod 11µM*, N370S GC -1%, GLA inh pH 4.5 1, GLA spleen mod -2% and GAA inhib -5%.
CN(CCCC(=O)O)S(=O)(=O)c1ccc2c(c1)C(=O)c1cc(S(=O)(=O)N(C)CCCC(=O)O)ccc1-2 was read as GAA glycogen mod 25µM* and N370S GC -5%.
`Cc1ccc(C)c(S(=O)(=O)Nc2ccc(O)cc2)c1` gave GAA glycogen mod 12µM*, aGlu spleen mod -4%, N370S GC -4%, GLA inh pH 4.5 -2, GLA spleen mod -3% and GAA inhib -1%.
O=C(Nc1ccc(F)cc1)N1CCOCC1 was read as GAA glycogen mod 8%, aGlu spleen mod -13%, N370S GC 1%, GLA inh pH 4.5 -1, GLA spleen mod -6% and GAA inhib -5%.
For Cc1ccc(C)c(N2CCN(S(=O)(=O)c3ccc4c(c3)NC(=O)CC(=O)N4)CC2)c1 the results were GAA glycogen mod -9%[76.3 µM] and N370S GC 14µM*.
For CCOC(=O)C1CCCN(C(=S)Nc2ccc(Nc3ccccc3)cc2)C1 (stereo unspecified) the results were GAA glycogen mod 40µM*, aGlu spleen mod -11%, N370S GC 5%, GLA inh pH 4.5 -6, GLA spleen mod 7% and GAA inhib -14%.
